The record followed here is the supplement of paper PMC13094657.

± gives the standard deviation of the averaged measurements.
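Throughout, for cell viability relative to vehicle unstimulated control: viability of the cells left after supernatant collection, read with Deep Blue dye added for 4 h, as absorbance at 570 nm minus 600 nm.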

The subject of the first assay is MDA-MB-231. Put plainly: cell viability relative to vehicle unstimulated control (fraction); higher = more viable cells. The note with it: pre-treatment time: 18 h then 24 h IFNg/TNF.
In the case of `C[C@@H]1CC[C@H]2[C@@H](C)C(=O)O[C@@H]3O[C@@]4(C)CC[C@@H]1[C@]32O4` [Deoxyartemisinin] (compound dose: 10 uM), the cell viability was 1.28 ± 0.3.
Still for that read-out and setting: the same measure for `CC(=O)O[C@H]1CC(=O)OC(C)(C)[C@@H]2CC(=O)[C@]3(C)[C@H](CC[C@@]4(C)[C@@H](c5ccoc5)OC(=O)[C@H]5O[C@]543)[C@@]12C` [Nomilin] (compound dose: 10 uM): 1.03 ± 0.023.
The same measure, in the same setting: the same measure for `CC1=CC[C@@H](C(C)(C)O)CC1` [α terpineol (mixed)] (compound dose: 10 uM): 0.977 ± 0.065; for `CC1=CCC(C(C)C)=CC1` [γ-Terpinene] (compound dose: 10 uM): 1.07 ± 0.036; for `COc1ccc2c(c1O)C(Cc1ccc(O)cc1)[N+](C)(C)CC2` (stereo not drawn) [Oblongine] (compound dose: 10 uM): 0.969 ± 0.037.
Same read-out and setting: the same measure for `CC(=O)OC[C@H]1O[C@@H](OC[C@H]2O[C@@H](OC(=O)[C@]34CCC(C)(C)C[C@H]3C3=CC[C@@H]5[C@@]6(C)CC[C@H](O[C@@H]7OC[C@H](O)[C@H](O)[C@H]7O[C@@H]7O[C@H](CO)[C@@H](O)[C@H](O)[C@H]7O)C(C)(C)[C@@H]6CC[C@@]5(C)[C@]3(C)CC4)[C@H](O)[C@@H](O)[C@@H]2O)[C@H](O)[C@@H](O)[C@@H]1O[C@@H]1O[C@@H](C)[C@H](O)[C@@H](O)[C@H]1O` [Acanthopanaxoside B] (compound dose: 10 uM): 1.095 ± 0.0013.
For the molecule `COC(=O)[C@H]1[C@H]2C[C@@H]3c4[nH]c5cc(OC)ccc5c4CCN3C[C@H]2C[C@@H](OC(=O)c2cc(OC)c(OC)c(OC)c2)[C@@H]1OC` [Reserpine] (compound dose: 10 uM), the cell viability is 0.954 ± 0.028.

The next assay relates to MDA-MB-231. Put plainly: kynurenine production, fold change vs DMSO IFNg/TNF control; higher = more kynurenine produced (less inhibition). The following applies: pre-treatment time: 18 h then 24 h IFNg/TNF. In short, it runs like this: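 MDA-MB-231 cells were seeded in 96-well plates at 7 × 10^4/well and, 24 h later, pre-treated for 18 h with each natural product in 0.1% DMSO. They were then stimulated for 24 h at 37°C with IFNγ (1 U/ml) and TNF (6.25 ng/ml). Supernatants were treated with trichloroacetic acid and p-dimethylaminobenzaldehyde and read at 492 nm against 0–100 μM standards. Kynurenine production is expressed as fold change over cytokine-stimulated vehicle wells on the same plate and, in the first screening round, averaged across duplicate plates.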
Regarding `CC(C)=CCC[C@](C)(O)[C@@H]1CC=C(C)CC1` [Levomenol] (compound dose: 10 uM), the kynurenine production came out at 1.16 ± 0.056.
Same read-out and setting: the same measure for `COC(=O)[C@@]1(C)CC[C@]2(C(=O)O)CC[C@]3(C)C(=CC[C@@H]4[C@@]5(C)C[C@H](O)[C@H](O)[C@@](C)(CO)[C@@H]5CC[C@]43C)[C@@H]2C1` [Phytolaccagenin] (compound dose: 10 uM): 0.875 ± 0.095; for `COC(=O)c1cccnc1` [Methyl nicotinate] (compound dose: 10 uM): 0.874 ± 0.23; for `CC1(C)[C@@H](O[C@H]2O[C@H](C(=O)O)[C@@H](O)[C@H](O)[C@H]2O[C@@H]2O[C@H](C(=O)O)[C@@H](O)[C@H](O)[C@H]2O)CC[C@]2(C)[C@H]3C(=O)C=C4[C@@H]5C[C@@](C)(C(=O)O)CC[C@]5(C)CC[C@@]4(C)[C@]3(C)CC[C@@H]12` [Ammonium glycyrrhizinate] (compound dose: 10 uM): 0.801 ± 0.2.
Still for that read-out and setting: the figure for `C=C1CCC[C@]2(C)C[C@@H]3OC(=O)C(C)=C3C[C@@H]12` [Atractylenolide II] (compound dose: 10 uM) is 1.06 ± 0.041; for `COc1cc2c(=O)c3c(O)c([C@@H]4O[C@H](CO[C@@H]5OC[C@](O)(CO)[C@H]5O)[C@@H](O)[C@H](O)[C@H]4O)c(O)cc3oc2cc1O` [Polygalaxanthone III] (compound dose: 10 uM) it is 1.01 ± 0.037; for `CC12CCC(CC1)C(C)(C)O2` [1,8-cineole] (compound dose: 10 uM) it is 0.913 ± 0.074.
Same read-out and setting: the figure for `C=C1C(OC(C)=O)C(OC(C)=O)C(OC(=O)c2cccnc2)C(C)(C)C=CC(C)C(OC(C)=O)C2(O)CC(C)(OC(C)=O)C(OC(=O)c3ccccc3)C2C1OC(C)=O` (stereo not drawn) [Pepluanin A] (compound dose: 10 uM) is 0.806 ± 0.06; for `O=C(O)/C=C/c1ccccc1` [Trans-cinnamic acid] (compound dose: 10 uM) it is 0.882 ± 0.022.
For `C=C(C)[C@@H]1CC=C(C)C(=O)C1` [L(-)-carvone] (compound dose: 10 uM), the kynurenine production came to 0.974 ± 0.049.
Consider `CC1OC(OC2C(OC3CCC4(C)C(CCC5(C)C4CC=C4C6CC(C)(C)CCC6(C(=O)OC6OC(COC7OC(CO)C(O)C(O)C7O)C(O)C(O)C6O)CCC45C)C3(C)CO)OCC(O)C2O)C(O)C(O)C1O` (stereo not drawn) [Dipsacoside B] (compound dose: 10 uM), for which the kynurenine production turned out to be 0.861 ± 0.32.
Turning to `C=C(C)[C@@H]1CC[C@]2(C(=O)O[C@@H]3O[C@H](CO[C@@H]4O[C@H](CO)[C@@H](O[C@@H]5O[C@@H](C)[C@H](O)[C@@H](O)[C@H]5O)[C@H](O)[C@H]4O)[C@@H](O)[C@H](O)[C@H]3O)CC[C@]3(C)[C@H](CC[C@@H]4[C@@]5(C)CC[C@H](O[C@@H]6OC[C@H](O)[C@H](O)[C@H]6O[C@@H]6O[C@@H](C)[C@H](O)[C@@H](O)[C@H]6O)[C@@](C)(CO)[C@@H]5CC[C@]43C)[C@@H]12` [Pulchinenoside C] (compound dose: 10 uM), the kynurenine production was 1.03 ± 0.18.
Same read-out and setting: the same measure for `CC1=CCC(O)(C(C)C)CC1` (stereo not drawn) [Terpineol] (compound dose: 10 uM): 0.885 ± 0.087; for `C=C1C(=O)O[C@@H]2C[C@@]3(C)CCCC(=C)[C@@H]3C[C@H]12` [Isoalantolactone] (compound dose: 10 uM): 0.255 ± 0.077; for `C=C[C@@]1(C)CC(=O)[C@]2(O)[C@@]3(C)[C@@H](O)CCC(C)(C)[C@@H]3[C@H](O)[C@H](OC(C)=O)[C@@]2(C)O1` [Forskolin] (compound dose: 10 uM): 1.37 ± 0.25.
With `C[C@@H]1CC[C@]2(C(=O)O[C@@H]3O[C@H](CO)[C@@H](O)[C@H](O)[C@H]3O)CC[C@]3(C)C(=CC[C@@H]4[C@@]5(C)CC[C@H](O)[C@@](C)(CO)[C@@H]5CC[C@]43C)[C@@H]2[C@]1(C)O` [Pedunculoside] (compound dose: 10 uM), the kynurenine production was 1 ± 0.29.
On the same count and under the same terms, the figure for `C[C@H]1[C@H](C)CC[C@]2(CO)CC[C@]3(C)C(=CC[C@@H]4[C@@]5(C)CC[C@H](O)C(C)(C)[C@@H]5CC[C@]43C)[C@H]12` [Uvaol] (compound dose: 10 uM) is 0.98 ± 0.3.
On the same count and under the same terms, the figure for `CC(=O)O[C@@]1(C)C[C@@H](O)[C@]2(O)C=CO[C@@H](O[C@@H]3O[C@H](CO)[C@@H](O)[C@H](O)[C@H]3O)[C@@H]21` [8-O-Acetylharpagide] (compound dose: 10 uM) is 0.906 ± 0.076; for `C[C@@]12CCc3occc3[C@H]1CC[C@@]13C[C@@H](CC[C@H]12)[C@@](O)(CO)C3` [Cafestol] (compound dose: 10 uM) it is 0.75 ± 0.4; for `CC(=O)OCc1cocc2c(C=O)ccc1-2` [Baldrinal] (compound dose: 10 uM) it is 0.785 ± 0.064.
The same measure, in the same setting: the same measure for `CC(C)=CCC[C@@H](C(=O)O)[C@H]1CC[C@@]2(C)C3=CC[C@H]4C(C)(C)[C@@H](O)CC[C@]4(C)C3=CC[C@]12C` [3-Dehydrotrametenolic acid] (compound dose: 10 uM): 0.83 ± 0.085; for `C[C@@H]1O[C@@H](O[C@H]2[C@H](O[C@H]3CC[C@@]4(C)[C@@H](CC[C@]5(C)[C@@H]4CC=C4[C@@H]6CC(C)(C)CC[C@]6(C(=O)O)CC[C@]45C)[C@]3(C)CO)OC[C@H](O[C@@H]3O[C@H](CO)[C@@H](O)[C@H](O)[C@H]3O)[C@@H]2O)[C@H](O)[C@H](O)[C@H]1O` [Pulsatilla saponin D] (compound dose: 10 uM): 0.141 ± 0.07.
For `CC(C)C12CCC(C)(CC1)O2` [1,4-Cineole] (compound dose: 10 uM), the kynurenine production was 0.863 ± 0.11.
On the same count and under the same terms, the figure for `CC(C)=CCCC(C)(OC1OC(CO)C(O)C(O)C1O)C1CCC2(C)C1C(O)CC1C3(C)CC(O)C(OC4OC(CO)C(O)C(O)C4OC4OC(CO)C(O)C(O)C4O)C(C)(C)C3CCC12C` (stereo not drawn) [Gypenoside XLVI] (compound dose: 10 uM) is 0.812 ± 0.16.
Still for that read-out and setting: the same measure for `CC(CC(=O)C[C@@H](C)[C@H]1CC(=O)[C@@]2(C)C3=C(C(=O)[C@@H](O)[C@]12C)[C@@]1(C)CC[C@H](O)C(C)(C)[C@@H]1C[C@@H]3O)C(=O)O` (stereo partly drawn) [Ganoderic acid G] (compound dose: 10 uM): 0.973 ± 0.16; for `CC1(C)CC[C@]2(C(=O)O)CC[C@]3(C)C(=CC[C@@H]4[C@@]5(C)CC[C@H](O[C@@H]6O[C@H](C(=O)O)[C@@H](O)[C@H](O)[C@H]6O)C(C)(C)[C@@H]5CC[C@]43C)[C@@H]2C1` [Calenduloside E] (compound dose: 10 uM): 0.962 ± 0.087.
The same measure, in the same setting: the figure for `C=CC(C)(O)CCC=C(C)CCC=C(C)C` (mixture of isomers) [Nerolidol] (compound dose: 10 uM) is 0.798 ± 0.2; for `CC12CCC(C1)C(C)(C)C2=O` (single isomer, unassigned; (-)) [(-)-Fenchone] (compound dose: 10 uM) it is 0.955 ± 0.13.
As for `C/C=C1/[C@H](O[C@@H]2O[C@H](CO)[C@@H](O)[C@H](O)[C@H]2O)OC=C(C(=O)OC)[C@H]1CC(=O)OCCc1ccc(O)c(O)c1` [Oleuropein] (compound dose: 10 uM), the kynurenine production was 0.733 ± 0.15.
The same measure, in the same setting: the same measure for `CCCCCCCCCC(=O)O[C@@H]1[C@@H](C)[C@@]2(O)[C@@H](C=C(COC(=O)Cc3ccc(O)c(OC)c3)C[C@]3(O)C(=O)C(C)=C[C@@H]23)[C@@H]2C(C)(C)[C@]12OC(=O)CCCCCCCCC` [Phorbol 12,13-didecanoate 20-homovanillate] (compound dose: 10 uM): 0.74 ± 0.024.
As to `C/C=C(\C)C(=O)O[C@H]1[C@H](O)[C@]2(COC(C)=O)[C@H](O)C[C@]3(C)C(=CC[C@@H]4[C@@]5(C)CC[C@H](O[C@@H]6O[C@H](C(=O)O)[C@@H](O[C@@H]7O[C@H](CO)[C@@H](O)[C@H](O)[C@H]7O)[C@H](O)[C@H]6O[C@@H]6O[C@H](CO)[C@@H](O)[C@H](O)[C@H]6O)[C@](C)(CO)[C@@H]5CC[C@]43C)[C@@H]2CC1(C)C` [Isoescin IA] (compound dose: 10 uM), the kynurenine production stood at 0.779 ± 0.12.
